According to PubChem BioAssay:
Records with an inconclusive call do not appear. Activity calls are given as the source filed them.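 How the source made its calls, unless noted: active means inhibition above 50%, about 3 SD of the validation set; inactive means the rest.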

Columns and labels:
[1] = yeast TOR pathway RPL19A-GFP modulators, primary screen, cell-based, S. cerevisiae, multiplex flow cytometry (AID 1862; in the data active means percent of DMSO control GFP below about 86%;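 further: lower values mimic rapamycin by blocking the RPL19A rise seen in DMSO cells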); details: S. cerevisiae RPL19A-GFP strain, flow cytometry fluorescence, 3 h; at 10 µM; stronger effect = lower value
[2] = modulators of MEP2-GFP levels in yeast, primary screen, S. cerevisiae, multiplex flow cytometry (AID 1867;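 active means GFP response, as percent of the DMSO control, above the screen-wide mean plus 3 SD, about 139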;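 further: median GFP channel fluorescence of barcode-gated MEP2-GFP cells measured by flow cytometry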); details: S. cerevisiae MEP2-GFP strain, 3 h, at 10 µM, stronger effect = higher value, 100% means same as DMSO wells
[3] = modulators of CIT2-GFP expression in yeast, primary screen, S. cerevisiae, GFP fusion, multiplex flow cytometry (AID 1870;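 active means percent response above a set limit, the screen-wide mean plus 3 SD, cut at about 130% in these data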;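 further: barcoded CIT2-GFP strain pooled with four other GFP strains with rapamycin as positive control; median GFP fluorescence per well over plate mean of DMSO wells so 100% = DMSO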); details: 3 h, at 10 µM, stronger effect = higher value
[4] = modulators of LAP4-GFP expression in yeast, primary screen, S. cerevisiae, multiplex flow cytometry (AID 1873;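 active means GFP signal, as percent of the solvent control, above the screen mean plus 3 SD, about 149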); details: 3 h, at 10 µM, stronger effect = higher value
[5] = modulators of AGP1-GFP expression in yeast TOR pathway, primary screen, cell-based, multiplex flow cytometry, S. cerevisiae (AID 1887;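 active means GFP signal above the screen-wide mean plus 3 SD, that is over about 124.5% of the solvent control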;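 further: AGP1-GFP fusion strain of S. cerevisiae within a five-strain barcoded multiplex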); details: 3 h, at 10 µM, stronger effect = higher value
[6] = inhibitors of CD8+ T cell-vesicle binding, pilot screen, LFA-1/ICAM-1 modulator project, MLPCN validation set, flow cytometry (AID 2523;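 active means response below a set limit, under 55% cells CD8-positive and vesicle-bound, and CD8 cells' 90th-percentile brightness under 279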;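 on vesicle binding response: mean PE anti-B7-1 fluorescence of CD8+ cells relative to row control; 100% = QL9-loaded vesicles with DMSO vehicle in the same plate row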); details: 2C mouse CD8+ T cells, at 7 µM, stronger effect = lower value; double positive events: measured here: CD8+/vesicle+ event percentage
[7] = target: Integrin beta-1 (Homo sapiens) + Integrin alpha-4 (Homo sapiens) (UniProt P13612+P05556); assay: inhibition of HUTS-21 binding to VLA-4, pilot screen, VLA-4 allosteric modulator project, U937 cells, HUTS-21 mAb, flow cytometry, validation set (AID 2674); details: HUTS-21 LIBS mAb binding, at 6.7 µM, stronger effect = higher value, binding induced by LDV ligand;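 further: antibody binding induced by the VLA-4 ligand LDV present at three times its Kd; 0% = LDV ligand with antibody and no compound and 100% = antibody without LDV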
[8] = superoxide lowering in aged yeast cells, pilot screen, validation compound set (AID 2706;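 active means superoxide response below 65% of plate, a cut near 3 SD across the whole screen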;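 further: yeast exposed to compound for one week at 30 degrees C before staining; 100% = mean of all compound wells on the same plate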); details: S. cerevisiae aging, superoxide DHE fluorescence; at 10 µM; stronger effect = lower value
[9] = target: Beta-adrenergic receptor kinase 1 (Homo sapiens) (UniProt P25098); assay: GRK2 binders displacing RNA aptamer, biochemical, validation, human GRK2, bead flow cytometry (AID 488806;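 active means aptamer binding inhibition above 30%, about 3 SD of noise from non-fluorescent compounds; inactive means inhibition at or below 30%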); details: bead-bound GRK2, FAM-aptamer displacement, at 10 µM, stronger effect = higher value
[10] = target: Beta-2 adrenergic receptor (Homo sapiens) (UniProt P07550); assay: beta2AR agonists driving receptor internalization, pilot screen, cell-based, FAP fluorogen, flow cytometry, validation set (AID 504459;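 active means percent response above 42, roughly 3 SD of non-fluorescent test compounds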;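 further: agonist-driven loss of surface beta2AR via internalization measured by FAP dye flow cytometry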); details: Am2.2-beta2AR cells, FAP surface receptor flow cytometry; at 10 µM; stronger effect = higher value
[11] = target: AP-2 complex subunit beta (Homo sapiens) (UniProt P63010); assay: inhibitors of arrestin peptide binding to AP2, pilot screen, biochemical, validation set, GST-AP2 beads, flow cytometry (AID 504541;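 active means inhibition above 54%, about 3 SD of non-fluorescent compounds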;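 further: AP2 carries R879A mutation and is captured from E. coli lysate; bead-bound FITC arrestin peptide fluorescence measuring arrestin peptide binding to AP2; 0% = DMSO wells and 100% = excess unlabeled arrestin peptide control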); details: FITC arrestin peptide, at 10 µM, stronger effect = higher value, AP2 beta2 appendage fragment, R879A mutant
[12] = yeast V-ATPase proton transport modulators, S. cerevisiae, pHLuorin, HTS validation (AID 504600; in the data active means response above about 15%;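 further: plate controls were DMSO for no effect and reference compound for full effect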); details: S. cerevisiae pHLuorin cytosolic pH, at 10 µM, stronger effect = higher value
[13] = test system: anti-desmoglein-3 scFv antibody binding to human DSG3; assay: inhibitors of anti-DSG3 scFv binding to DSG3, pilot screen, biochemical, validation compound set, bead-based, flow cytometry (AID 588368;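 active means binding below the plate cutoff, the plate median minus 3 SD, with a reading above zero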;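 further: signal is the median channel fluorescence of bead-bound GFP antibody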); details: Protein G beads, DSG3-Fc, scFv-GFP binding, at 10 µM, stronger effect = lower value
[14] = inhibitors of fungal efflux pumps CDR1, CDR2, MDR1, pilot screen, validation compound set, multiplex, phenotypic (AID 588506;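 active means efflux inhibition above 0.42, the validation set average plus 4 SD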;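 further: Nile Red retained in cells so higher fluorescence means more efflux inhibition; 0 = negative control wells and 1 = enniatin B 25 µM full block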); details: S. cerevisiae pump-expressing triplex, Nile Red efflux flow cytometry; at 10 µM; stronger effect = higher value; the pumps come from Candida albicans
[15] = target: ATP-binding cassette sub-family B member 6 (Homo sapiens) (UniProt Q9NP58); assay: ABCB6 transporter inhibitors, pilot screen, K562-ABCB6 cells, flow cytometry, validation set (AID 588550;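 active means inhibition above the screen-wide mean plus 3 SD, about 51%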;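 further: 0% = DMSO wells and 100% = benzethonium chloride 70 µM positive control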); details: K562-ABCB6 porphyrin accumulation, 1 h, at 10 µM, stronger effect = higher value
[16] = promoters of myeloid differentiation in arrested cells, primary screen, cell-based, GFP/MAC1 double positive, flow cytometry, validation set (AID 588685;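 active means differentiation response of at least 50%, scaled between solvent and reference control, from cells with both markers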;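 further: compound exposure lasts four days before antibody staining and flow analysis; 0% = DMSO wells and 100% = 5 µM fulvestrant positive control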); details: ER-HoxA9 marrow cells, stronger effect = higher value, normalized: vehicle 0, fulvestrant 100

Beta-adrenergic receptor kinase 1 (Homo sapiens), sequence (P25098 whole entry, looked up): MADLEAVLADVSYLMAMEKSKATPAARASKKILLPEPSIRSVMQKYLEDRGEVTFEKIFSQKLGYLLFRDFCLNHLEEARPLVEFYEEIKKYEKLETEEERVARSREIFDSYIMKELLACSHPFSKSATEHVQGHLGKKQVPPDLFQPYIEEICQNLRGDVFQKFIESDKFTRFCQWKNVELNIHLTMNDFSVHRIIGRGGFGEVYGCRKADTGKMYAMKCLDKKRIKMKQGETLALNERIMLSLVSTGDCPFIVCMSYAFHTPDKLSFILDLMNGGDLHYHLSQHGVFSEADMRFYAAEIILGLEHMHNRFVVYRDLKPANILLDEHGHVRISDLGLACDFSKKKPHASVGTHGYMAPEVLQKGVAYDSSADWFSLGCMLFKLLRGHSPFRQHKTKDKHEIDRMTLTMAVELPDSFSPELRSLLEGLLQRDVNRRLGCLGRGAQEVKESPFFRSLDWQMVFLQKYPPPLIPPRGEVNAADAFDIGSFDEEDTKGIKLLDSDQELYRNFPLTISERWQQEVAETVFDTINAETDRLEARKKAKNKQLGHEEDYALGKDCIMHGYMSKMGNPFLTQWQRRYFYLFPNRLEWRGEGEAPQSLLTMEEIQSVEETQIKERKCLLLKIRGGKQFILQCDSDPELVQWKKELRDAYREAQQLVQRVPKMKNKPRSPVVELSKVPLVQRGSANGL
AP-2 complex subunit beta (Homo sapiens), sequence (P63010 whole entry, looked up, the tested form may be a part, one chain of several): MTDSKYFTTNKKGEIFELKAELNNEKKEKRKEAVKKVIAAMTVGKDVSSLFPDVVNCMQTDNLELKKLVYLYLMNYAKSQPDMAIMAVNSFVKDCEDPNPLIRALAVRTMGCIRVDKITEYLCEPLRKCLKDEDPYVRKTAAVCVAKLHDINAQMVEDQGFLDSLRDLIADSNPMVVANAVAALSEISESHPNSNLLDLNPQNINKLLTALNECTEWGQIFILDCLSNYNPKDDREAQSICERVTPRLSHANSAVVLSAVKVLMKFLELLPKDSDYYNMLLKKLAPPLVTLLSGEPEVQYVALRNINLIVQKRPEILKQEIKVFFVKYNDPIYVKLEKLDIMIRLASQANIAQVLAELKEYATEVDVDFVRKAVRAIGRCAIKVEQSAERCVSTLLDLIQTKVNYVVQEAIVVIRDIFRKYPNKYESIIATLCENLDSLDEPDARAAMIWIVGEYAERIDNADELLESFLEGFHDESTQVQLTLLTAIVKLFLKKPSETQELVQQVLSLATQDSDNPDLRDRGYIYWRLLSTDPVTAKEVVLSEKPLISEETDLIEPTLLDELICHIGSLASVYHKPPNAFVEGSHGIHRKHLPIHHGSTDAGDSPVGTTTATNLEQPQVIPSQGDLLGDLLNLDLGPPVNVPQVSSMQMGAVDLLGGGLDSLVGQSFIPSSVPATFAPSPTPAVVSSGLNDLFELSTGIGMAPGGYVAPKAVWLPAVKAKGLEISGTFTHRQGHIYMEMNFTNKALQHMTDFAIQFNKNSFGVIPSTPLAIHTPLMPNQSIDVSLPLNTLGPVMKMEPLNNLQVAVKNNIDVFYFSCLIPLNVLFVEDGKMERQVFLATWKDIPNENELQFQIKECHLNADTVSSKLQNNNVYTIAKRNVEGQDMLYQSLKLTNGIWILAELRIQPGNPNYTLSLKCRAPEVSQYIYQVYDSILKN
Beta-2 adrenergic receptor (Homo sapiens), sequence (P07550 whole entry, looked up): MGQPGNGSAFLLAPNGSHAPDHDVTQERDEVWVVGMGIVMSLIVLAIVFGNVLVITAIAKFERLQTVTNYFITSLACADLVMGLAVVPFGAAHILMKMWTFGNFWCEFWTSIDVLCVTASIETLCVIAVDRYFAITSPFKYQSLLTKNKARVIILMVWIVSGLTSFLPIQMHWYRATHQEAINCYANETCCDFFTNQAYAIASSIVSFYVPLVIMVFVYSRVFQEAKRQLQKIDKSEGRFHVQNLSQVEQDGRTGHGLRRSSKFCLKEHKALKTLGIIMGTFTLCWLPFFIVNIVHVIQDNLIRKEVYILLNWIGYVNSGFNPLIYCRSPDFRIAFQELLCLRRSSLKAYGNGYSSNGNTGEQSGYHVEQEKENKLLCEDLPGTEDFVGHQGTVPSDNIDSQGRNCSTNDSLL
Integrin beta-1 (Homo sapiens) + Integrin alpha-4 (Homo sapiens), sequence (P05556 whole entry, looked up): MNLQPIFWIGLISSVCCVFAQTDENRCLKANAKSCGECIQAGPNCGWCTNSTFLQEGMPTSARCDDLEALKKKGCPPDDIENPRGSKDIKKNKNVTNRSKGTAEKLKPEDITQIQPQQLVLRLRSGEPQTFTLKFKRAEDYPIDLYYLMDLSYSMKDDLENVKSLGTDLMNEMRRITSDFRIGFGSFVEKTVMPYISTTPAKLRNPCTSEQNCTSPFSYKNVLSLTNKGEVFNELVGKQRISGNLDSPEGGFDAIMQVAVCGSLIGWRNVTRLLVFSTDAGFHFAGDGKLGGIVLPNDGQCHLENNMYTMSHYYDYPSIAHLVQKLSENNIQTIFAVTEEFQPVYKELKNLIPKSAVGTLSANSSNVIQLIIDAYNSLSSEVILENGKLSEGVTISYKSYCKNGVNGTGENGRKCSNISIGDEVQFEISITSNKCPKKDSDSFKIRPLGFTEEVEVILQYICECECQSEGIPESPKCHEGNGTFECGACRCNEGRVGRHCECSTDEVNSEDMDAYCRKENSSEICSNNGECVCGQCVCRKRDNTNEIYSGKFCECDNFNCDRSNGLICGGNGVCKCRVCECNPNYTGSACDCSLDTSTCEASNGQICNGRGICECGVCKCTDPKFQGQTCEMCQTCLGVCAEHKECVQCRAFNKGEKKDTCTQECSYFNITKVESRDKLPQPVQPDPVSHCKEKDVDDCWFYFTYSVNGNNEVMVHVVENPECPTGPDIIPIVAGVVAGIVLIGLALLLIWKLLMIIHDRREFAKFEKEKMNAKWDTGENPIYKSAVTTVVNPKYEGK
Integrin beta-1 (Homo sapiens) + Integrin alpha-4 (Homo sapiens), sequence (P13612 whole entry, looked up): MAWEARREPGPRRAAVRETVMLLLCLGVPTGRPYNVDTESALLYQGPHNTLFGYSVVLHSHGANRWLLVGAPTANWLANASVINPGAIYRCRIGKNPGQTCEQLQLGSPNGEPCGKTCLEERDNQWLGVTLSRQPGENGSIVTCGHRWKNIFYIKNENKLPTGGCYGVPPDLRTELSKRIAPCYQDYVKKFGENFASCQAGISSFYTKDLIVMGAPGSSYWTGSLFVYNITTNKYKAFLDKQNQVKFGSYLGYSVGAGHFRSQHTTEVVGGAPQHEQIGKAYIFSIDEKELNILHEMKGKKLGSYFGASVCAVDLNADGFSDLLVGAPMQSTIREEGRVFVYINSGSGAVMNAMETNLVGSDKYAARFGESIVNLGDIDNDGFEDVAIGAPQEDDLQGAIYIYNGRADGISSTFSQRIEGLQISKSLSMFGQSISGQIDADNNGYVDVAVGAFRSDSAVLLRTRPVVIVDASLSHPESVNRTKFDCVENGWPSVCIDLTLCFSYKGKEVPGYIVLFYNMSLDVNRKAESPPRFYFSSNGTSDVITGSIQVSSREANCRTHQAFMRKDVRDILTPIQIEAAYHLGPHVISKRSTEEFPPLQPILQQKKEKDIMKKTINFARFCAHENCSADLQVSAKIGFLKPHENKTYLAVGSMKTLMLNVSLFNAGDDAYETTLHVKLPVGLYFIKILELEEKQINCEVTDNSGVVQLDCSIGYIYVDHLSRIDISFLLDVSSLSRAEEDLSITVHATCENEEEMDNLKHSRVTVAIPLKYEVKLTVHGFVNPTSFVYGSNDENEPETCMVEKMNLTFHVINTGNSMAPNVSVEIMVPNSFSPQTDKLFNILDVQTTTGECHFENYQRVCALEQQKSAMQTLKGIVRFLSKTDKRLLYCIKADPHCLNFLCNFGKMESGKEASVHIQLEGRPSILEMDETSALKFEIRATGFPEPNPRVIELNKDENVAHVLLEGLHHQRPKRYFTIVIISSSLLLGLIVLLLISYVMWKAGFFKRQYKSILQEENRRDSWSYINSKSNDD
ATP-binding cassette sub-family B member 6 (Homo sapiens), sequence (Q9NP58 whole entry, looked up): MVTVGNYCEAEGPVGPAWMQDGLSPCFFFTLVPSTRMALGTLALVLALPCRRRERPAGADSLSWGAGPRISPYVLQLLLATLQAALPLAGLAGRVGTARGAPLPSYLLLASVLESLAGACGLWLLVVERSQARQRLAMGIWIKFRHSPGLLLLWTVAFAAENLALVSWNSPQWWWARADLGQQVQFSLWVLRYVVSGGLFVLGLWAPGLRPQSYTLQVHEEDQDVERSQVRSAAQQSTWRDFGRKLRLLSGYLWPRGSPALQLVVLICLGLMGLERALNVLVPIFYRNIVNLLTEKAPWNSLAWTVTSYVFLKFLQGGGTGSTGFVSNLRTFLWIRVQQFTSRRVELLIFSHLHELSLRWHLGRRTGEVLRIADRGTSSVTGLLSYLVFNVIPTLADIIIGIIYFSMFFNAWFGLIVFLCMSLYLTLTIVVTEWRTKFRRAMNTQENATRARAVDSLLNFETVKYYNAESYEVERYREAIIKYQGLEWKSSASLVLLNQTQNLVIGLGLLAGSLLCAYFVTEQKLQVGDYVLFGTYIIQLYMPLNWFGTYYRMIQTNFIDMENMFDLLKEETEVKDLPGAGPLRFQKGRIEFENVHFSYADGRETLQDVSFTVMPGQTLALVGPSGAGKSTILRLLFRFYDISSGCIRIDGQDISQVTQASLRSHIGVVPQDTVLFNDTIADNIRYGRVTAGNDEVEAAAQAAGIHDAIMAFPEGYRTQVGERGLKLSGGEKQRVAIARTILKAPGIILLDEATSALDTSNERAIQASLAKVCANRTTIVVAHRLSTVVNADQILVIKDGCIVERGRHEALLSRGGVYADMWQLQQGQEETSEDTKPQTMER

## COc1ccc(C2OC(=O)Cc3cc(OC)c(OC)cc32)cc1 (stereo not given)
[1]
  percent of DMSO control GFP: 90.6% (inactive)
[2]
  GFP response vs DMSO: 127% (inactive)
[3]
  percent response of DMSO control: 91.3% (inactive)
[4]
  GFP response vs DMSO: 82.5% (inactive)
[5]
  GFP response, % of DMSO: 88% (inactive)
[6]
  double positive events: 63.4%
  vesicle binding response: 177% (inactive)
[7]
  inhibition: -6.15% (inactive)
[8]
  superoxide response (% of plate): 94.5% (inactive)
[9]
  aptamer binding inhibition: 2% (inactive)
[10]
  response: -3.02% (inactive)
[11]
  inhibition: -4.51% (inactive)
[12]
  response: -1.1% (inactive)
[13]
  binding (% of control): 103% (inactive)
[14]
  efflux inhibition (fraction of control): -0.38 (inactive)
[15]
  inhibition: 7% (inactive)
[16]
  differentiation response: 3.28% (inactive)

## CN=C(NC#N)NCCSCc1nc[nH]c1C
[1]
  percent of DMSO control GFP: 102% (inactive)
[2]
  GFP response vs DMSO: 101% (inactive)
[3]
  percent response of DMSO control: 109% (inactive)
[4]
  GFP response vs DMSO: 94.8% (inactive)
[5]
  GFP response, % of DMSO: 102% (inactive)
[6]
  double positive events: 62.1%
  vesicle binding response: 195% (inactive)
[7]
  inhibition: -14.5% (inactive)
[8]
  superoxide response (% of plate): 104% (inactive)
[9]
  aptamer binding inhibition: -1% (inactive)
[10]
  response: 3.13% (inactive)
[11]
  inhibition: 5.55% (inactive)
[12]
  response: 0.96% (inactive)
[13]
  binding (% of control): 103% (inactive)
[14]
  efflux inhibition (fraction of control): -0.44 (inactive)
[15]
  inhibition: 9% (inactive)
[16]
  differentiation response: -10.4% (inactive)

## CCN(CC)CCNC(=O)c1cc(Cl)c(N)cc1OC
[1]
  percent of DMSO control GFP: 105% (inactive)
[2]
  GFP response vs DMSO: 107% (inactive)
[3]
  percent response of DMSO control: 89.6% (inactive)
[4]
  GFP response vs DMSO: 92% (inactive)
[5]
  GFP response, % of DMSO: 99.7% (inactive)
[6]
  double positive events: 63.2%
  vesicle binding response: 204% (inactive)
[7]
  inhibition: -28.5% (inactive)
[8]
  superoxide response (% of plate): 104% (inactive)
[9]
  aptamer binding inhibition: 5% (inactive)
[10]
  response: 2.1% (inactive)
[11]
  inhibition: 23.4% (inactive)
[12]
  response: -4.6% (inactive)
[13]
  binding (% of control): 100% (inactive)
[14]
  efflux inhibition (fraction of control): -0.1 (inactive)
[15]
  inhibition: -10% (inactive)
[16]
  differentiation response: 7.09% (inactive)

## NS(=O)(=O)c1ccc(CCNC(=O)C2CCCN2C(=O)OCc2ccccc2)cc1 (stereo not given)
[1]
  percent of DMSO control GFP: 97.2% (inactive)
[2]
  GFP response vs DMSO: 109% (inactive)
[3]
  percent response of DMSO control: 112% (inactive)
[4]
  GFP response vs DMSO: 77.6% (inactive)
[5]
  GFP response, % of DMSO: 103% (inactive)
[6]
  double positive events: 52.2%
  vesicle binding response: 214% (inactive)
[7]
  inhibition: 1.61% (inactive)
[8]
  superoxide response (% of plate): 110% (inactive)
[9]
  aptamer binding inhibition: -8% (inactive)
[10]
  response: -16.9% (inactive)
[11]
  inhibition: -5.77% (inactive)
[12]
  response: 2.16% (inactive)
[13]
  binding (% of control): 104% (inactive)
[14]
  efflux inhibition (fraction of control): 0.19 (inactive)
[15]
  inhibition: 11% (inactive)
[16]
  differentiation response: 3.28% (inactive)

## COc1ccc2c(=O)c(-c3cnn(-c4ccccc4)c3)c(C)oc2c1
[1]
  percent of DMSO control GFP: 102% (inactive)
[2]
  GFP response vs DMSO: 101% (inactive)
[3]
  percent response of DMSO control: 99.6% (inactive)
[4]
  GFP response vs DMSO: 115% (inactive)
[5]
  GFP response, % of DMSO: 109% (inactive)
[6]
  double positive events: 58.6%
  vesicle binding response: 153% (inactive)
[7]
  inhibition: -2.82% (inactive)
[8]
  superoxide response (% of plate): 91.1% (inactive)
[9]
  aptamer binding inhibition: 4% (inactive)
[10]
  response: -30.2% (inactive)
[11]
  inhibition: 7% (inactive)
[12]
  response: 1.88% (inactive)
[13]
  binding (% of control): 103% (inactive)
[14]
  efflux inhibition (fraction of control): -0.13 (inactive)
[15]
  inhibition: -336% (inactive)
[16]
  differentiation response: -0.06% (inactive)

## O=C1C(=O)N2C(=C1C(=O)N1CCCCCC1)c1ccccc1CC21CCCC1
[1]
  percent of DMSO control GFP: 92.2% (inactive)
[2]
  GFP response vs DMSO: 109% (inactive)
[3]
  percent response of DMSO control: 86.3% (inactive)
[4]
  GFP response vs DMSO: 120% (inactive)
[5]
  GFP response, % of DMSO: 99.8% (inactive)
[6]
  double positive events: 59.4%
  vesicle binding response: 201% (inactive)
[7]
  inhibition: 9.13% (inactive)
[8]
  superoxide response (% of plate): 115% (inactive)
[9]
  aptamer binding inhibition: 3% (inactive)
[10]
  response: -8.46% (inactive)
[11]
  inhibition: 31.8% (inactive)
[12]
  response: -1.64% (inactive)
[13]
  binding (% of control): 105% (inactive)
[14]
  efflux inhibition (fraction of control): -0.13 (inactive)
[15]
  inhibition: 3% (inactive)
[16]
  differentiation response: 5.6% (inactive)

## CCCCOC(=O)c1ccc(N)cc1
[1]
  percent of DMSO control GFP: 101% (inactive)
[2]
  GFP response vs DMSO: 104% (inactive)
[3]
  percent response of DMSO control: 110% (inactive)
[4]
  GFP response vs DMSO: 93.7% (inactive)
[5]
  GFP response, % of DMSO: 105% (inactive)
[6]
  double positive events: 59.9%
  vesicle binding response: 183% (inactive)
[7]
  inhibition: -15.8% (inactive)
[8]
  superoxide response (% of plate): 91.1% (inactive)
[9]
  aptamer binding inhibition: -3% (inactive)
[10]
  response: -7.71% (inactive)
[11]
  inhibition: 53.1% (inactive)
[12]
  response: -4.52% (inactive)
[13]
  binding (% of control): 99.4% (inactive)
[14]
  efflux inhibition (fraction of control): -0.03 (inactive)
[15]
  inhibition: -2% (inactive)
[16]
  differentiation response: -7.5% (inactive)

## CC1(C)CC(CC(=O)O)(c2ccc(Cl)cc2)CCO1 (stereo not given)
[1]
  percent of DMSO control GFP: 86% (inactive)
[2]
  GFP response vs DMSO: 126% (inactive)
[3]
  percent response of DMSO control: 96.6% (inactive)
[4]
  GFP response vs DMSO: 85.3% (inactive)
[5]
  GFP response, % of DMSO: 92.8% (inactive)
[6]
  double positive events: 61.2%
  vesicle binding response: 136% (inactive)
[7]
  inhibition: -0.33% (inactive)
[8]
  superoxide response (% of plate): 94.5% (inactive)
[9]
  aptamer binding inhibition: 3% (inactive)
[10]
  response: -2.75% (inactive)
[11]
  inhibition: -8.86% (inactive)
[12]
  response: 0.57% (inactive)
[13]
  binding (% of control): 107% (inactive)
[14]
  efflux inhibition (fraction of control): -0.17 (inactive)
[15]
  inhibition: 9% (inactive)
[16]
  differentiation response: -3.28% (inactive)

## CC(C)C[C@H]1C(=O)N2CCC[C@H]2[C@]2(O)O[C@](NC(=O)[C@@H]3C=C4c5cccc6[nH]c(Br)c(c56)CC4N(C)C3)(C(C)C)C(=O)N12 (stereo not given in full)
[1]
  percent of DMSO control GFP: 106% (inactive)
[2]
  GFP response vs DMSO: 105% (inactive)
[3]
  percent response of DMSO control: 99.7% (inactive)
[4]
  GFP response vs DMSO: 102% (inactive)
[5]
  GFP response, % of DMSO: 104% (inactive)
[6]
  double positive events: 49.2%
  vesicle binding response: 107% (inactive)
[7]
  inhibition: -7.79% (inactive)
[8]
  superoxide response (% of plate): 97.8% (inactive)
[9]
  aptamer binding inhibition: 0% (inactive)
[10]
  response: -5.85% (inactive)
[11]
  inhibition: -3.14% (inactive)
[12]
  response: 3.49% (inactive)
[13]
  binding (% of control): 99.8% (inactive)
[14]
  efflux inhibition (fraction of control): 0.58 (active)
[15]
  inhibition: -91% (inactive)
[16]
  differentiation response: 1.28% (inactive)

## CC(C)CC(NC(=O)c1cccc(Cl)c1)C(=O)O (stereo not given)
[1]
  percent of DMSO control GFP: 94.6% (inactive)
[2]
  GFP response vs DMSO: 102% (inactive)
[3]
  percent response of DMSO control: 94.8% (inactive)
[4]
  GFP response vs DMSO: 129% (inactive)
[5]
  GFP response, % of DMSO: 101% (inactive)
[6]
  double positive events: 60.5%
  vesicle binding response: 207% (inactive)
[7]
  inhibition: -7.25% (inactive)
[8]
  superoxide response (% of plate): 113% (inactive)
[9]
  aptamer binding inhibition: 0% (inactive)
[10]
  response: -14.8% (inactive)
[11]
  inhibition: 14.1% (inactive)
[12]
  response: 1.45% (inactive)
[13]
  binding (% of control): 98% (inactive)
[14]
  efflux inhibition (fraction of control): -0.13 (inactive)
[15]
  inhibition: 2% (inactive)
[16]
  differentiation response: -5.6% (inactive)
